Among the data in PubChem BioAssay (NCATS) are Potency and outcome values, retold here.

Inconclusive results are not listed. Calls of active or inactive are those of the source. Unless noted, calls come from the whole dose curve.

Assay [1] is described as follows: P-glycoprotein substrates identified in KB-8-5-11 adenocarcinoma cell line, qHTS therapeutic library screen (AID 1346987; active = well fitted curve in the direction sought with a large enough effect; an effect the other way counts as inactive or inconclusive; note: nearly all actives have a fitted effect of over 65% in size; note: potency is the fitted concentration of half-maximal effect). In outline: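 KB-8-5-11: colchicine-selected sub-line of KB-3-1 over-expressing P-gp; assay medium lacked colchicine. 72 h drug exposure at 37 degree C, CellTiter-Glo.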
Assay [2] can be described thus: Natriuretic polypeptide receptor (hNpr1) antagonism - Pilot counterscreen GloSensor control cell line (AID 1347045). Note: series mostly up to about 38 µM. A digest of the protocol:
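HEK293 cells carrying the GloSensor cGMP sensor (GIP/pGS-40F) were loaded with 2% GloSensor reagent for 2 h, exposed to compounds for 30 min, and then stimulated with 50 uM sodium nitroprusside for 20 min at room temperature.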

Assay [3] has as its target Atrial natriuretic peptide receptor 1 (Homo sapiens) (UniProt P16066). Nature of the assay: Natriuretic polypeptide receptor (hNpr1) antagonism - Pilot screen (AID 1347049).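 Note: agonist-evoked cGMP luminescence read 20 min after hNppA addition; series mostly up to about 58 µM.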 A digest of the protocol: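 HEK293 cells co-expressing hNpr1 and the GloSensor pGS-40F cGMP luciferase sensor were preloaded with 2% GloSensor reagent for 2 h. Compounds were added for 30 min at room temperature, then cells were stimulated with 0.1 nM hNppA for 20 min before luminescence readout.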

Assay [4] has as its target Atrial natriuretic peptide receptor 2 (Homo sapiens) (UniProt P20594). Nature of the assay: Natriuretic polypeptide receptor (hNpr2) antagonism - Pilot subtype selectivity assay (AID 1347050). Note: potency is the fitted concentration of half-maximal effect. A digest of the protocol:
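cGMP-sensor HEK293/hNpr2 cells; 2% GloSensor reagent 2 h RT; compounds 30 min; baseline luminescence read; 1 nM hNppC agonist 20 min RT; final luminescence read by CCD camera. Antagonism = reduced post-agonist signal.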

In assay [5] the target is Tyrosine-protein phosphatase non-receptor type substrate 1 (Homo sapiens) + Leukocyte surface antigen CD47 (Homo sapiens) (UniProt P78324+Q08722). Nature of the assay: CD47-SIRPalpha protein protein interaction - LANCE assay qHTS validation (AID 1347057; active = well fitted curve in the direction sought with a large enough effect in the signal ratio, with a control signal flat, not every such curve was filed as active; the % refers to the signal ratio; note: series mostly up to about 38 µM). In outline: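 First, His-tagged CD47 and Eu-labelled anti-His antibody met the compound for 30 min; next, site-specifically biotinylated SIRPalpha was added for 30 min; finally streptavidin-APC was added before reading the TR-FRET ratio.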
For orientation: TR-FRET usually uses a lanthanide donor and a delayed reading to cut background.

Assay [6] can be described thus: NS1 protein of Zika virus - qHTS assay to identify small molecule inhibitors in human HEK 293 cells (AID 1347053; active = well fitted curve in the direction sought with a large enough effect; an effect the other way counts as inactive or inconclusive; note: series mostly up to about 46 µM; nearly all actives have a fitted effect of over 55% in size). A digest of the protocol: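 HEK 293 cells pretreated with compound for 1 h, then infected with ZIKV MR766 (MOI 0.5) for 24 h at 37 C. NS1 detected by TR-FRET with two anti-NS1 antibodies; normalized to uninfected (0%) and infected (100%) wells.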
Background: Quantitative high-throughput screening tests each substance at several concentrations.

Atrial natriuretic peptide receptor 2 (Homo sapiens), sequence (P20594 whole entry, looked up): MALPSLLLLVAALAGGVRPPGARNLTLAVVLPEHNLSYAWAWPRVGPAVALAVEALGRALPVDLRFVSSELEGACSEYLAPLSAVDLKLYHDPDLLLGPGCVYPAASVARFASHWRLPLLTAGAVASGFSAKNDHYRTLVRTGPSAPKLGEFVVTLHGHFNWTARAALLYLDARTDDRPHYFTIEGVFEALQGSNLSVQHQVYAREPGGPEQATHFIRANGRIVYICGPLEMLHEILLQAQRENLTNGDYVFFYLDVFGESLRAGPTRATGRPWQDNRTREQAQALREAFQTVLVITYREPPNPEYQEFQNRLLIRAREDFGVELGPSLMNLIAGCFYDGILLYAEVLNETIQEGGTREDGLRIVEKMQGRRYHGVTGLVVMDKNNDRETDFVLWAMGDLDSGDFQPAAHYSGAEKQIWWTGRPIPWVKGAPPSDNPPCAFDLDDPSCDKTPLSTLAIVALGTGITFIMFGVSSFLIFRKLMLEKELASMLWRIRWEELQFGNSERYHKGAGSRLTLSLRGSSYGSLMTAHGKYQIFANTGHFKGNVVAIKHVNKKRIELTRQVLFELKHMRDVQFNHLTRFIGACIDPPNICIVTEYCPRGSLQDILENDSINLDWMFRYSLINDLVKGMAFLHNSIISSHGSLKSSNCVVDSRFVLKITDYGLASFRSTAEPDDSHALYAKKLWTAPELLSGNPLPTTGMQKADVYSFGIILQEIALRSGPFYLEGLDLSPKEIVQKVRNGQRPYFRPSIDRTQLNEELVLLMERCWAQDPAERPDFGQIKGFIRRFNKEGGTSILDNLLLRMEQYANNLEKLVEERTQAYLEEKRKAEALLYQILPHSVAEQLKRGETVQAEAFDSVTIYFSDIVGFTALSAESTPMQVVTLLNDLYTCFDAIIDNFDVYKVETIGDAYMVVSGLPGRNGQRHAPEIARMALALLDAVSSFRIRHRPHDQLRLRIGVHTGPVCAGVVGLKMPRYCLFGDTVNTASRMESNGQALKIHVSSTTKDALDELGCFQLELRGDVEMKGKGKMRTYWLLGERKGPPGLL
Atrial natriuretic peptide receptor 1 (Homo sapiens), sequence (P16066 whole entry, looked up): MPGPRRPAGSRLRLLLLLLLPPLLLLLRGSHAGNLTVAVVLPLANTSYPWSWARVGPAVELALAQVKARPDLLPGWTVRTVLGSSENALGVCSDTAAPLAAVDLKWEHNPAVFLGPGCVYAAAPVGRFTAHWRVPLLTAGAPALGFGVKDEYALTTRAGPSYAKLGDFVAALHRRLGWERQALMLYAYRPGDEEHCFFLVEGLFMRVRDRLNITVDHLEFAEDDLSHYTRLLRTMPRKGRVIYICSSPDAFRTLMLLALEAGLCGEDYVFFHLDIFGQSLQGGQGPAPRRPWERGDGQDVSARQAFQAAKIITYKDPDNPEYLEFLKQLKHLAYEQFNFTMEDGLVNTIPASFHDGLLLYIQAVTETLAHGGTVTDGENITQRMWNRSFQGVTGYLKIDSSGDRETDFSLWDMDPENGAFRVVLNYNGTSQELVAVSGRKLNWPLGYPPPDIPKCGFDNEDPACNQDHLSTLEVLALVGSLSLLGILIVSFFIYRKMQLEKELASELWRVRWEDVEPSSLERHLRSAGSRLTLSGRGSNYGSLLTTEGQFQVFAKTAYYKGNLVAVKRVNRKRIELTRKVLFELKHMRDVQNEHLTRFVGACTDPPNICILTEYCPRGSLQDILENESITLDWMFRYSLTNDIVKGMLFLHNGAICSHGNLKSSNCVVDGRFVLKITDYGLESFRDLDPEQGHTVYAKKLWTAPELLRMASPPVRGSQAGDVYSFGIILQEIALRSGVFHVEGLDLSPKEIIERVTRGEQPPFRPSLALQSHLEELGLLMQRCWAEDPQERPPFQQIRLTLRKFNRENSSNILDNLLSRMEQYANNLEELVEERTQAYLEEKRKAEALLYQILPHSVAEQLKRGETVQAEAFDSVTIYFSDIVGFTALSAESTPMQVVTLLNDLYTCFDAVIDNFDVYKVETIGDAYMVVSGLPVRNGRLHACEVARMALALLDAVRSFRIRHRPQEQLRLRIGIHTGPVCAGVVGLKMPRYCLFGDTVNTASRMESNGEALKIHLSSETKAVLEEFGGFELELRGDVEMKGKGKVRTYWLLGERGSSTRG
Tyrosine-protein phosphatase non-receptor type substrate 1 (Homo sapiens) + Leukocyte surface antigen CD47 (Homo sapiens), sequence (P78324 whole entry, looked up): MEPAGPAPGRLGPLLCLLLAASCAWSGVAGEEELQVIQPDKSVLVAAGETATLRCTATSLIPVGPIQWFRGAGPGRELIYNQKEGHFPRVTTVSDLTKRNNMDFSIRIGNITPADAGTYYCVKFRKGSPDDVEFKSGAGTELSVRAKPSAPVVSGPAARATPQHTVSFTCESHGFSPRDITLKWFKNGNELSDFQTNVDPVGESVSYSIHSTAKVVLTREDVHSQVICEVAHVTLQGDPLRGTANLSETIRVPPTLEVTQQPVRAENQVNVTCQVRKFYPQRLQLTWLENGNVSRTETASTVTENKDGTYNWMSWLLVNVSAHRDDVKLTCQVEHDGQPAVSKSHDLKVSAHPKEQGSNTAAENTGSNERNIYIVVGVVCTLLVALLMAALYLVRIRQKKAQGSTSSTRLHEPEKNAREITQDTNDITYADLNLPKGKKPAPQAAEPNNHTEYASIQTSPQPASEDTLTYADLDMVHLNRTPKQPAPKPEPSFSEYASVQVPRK
Tyrosine-protein phosphatase non-receptor type substrate 1 (Homo sapiens) + Leukocyte surface antigen CD47 (Homo sapiens), sequence (Q08722 whole entry, looked up): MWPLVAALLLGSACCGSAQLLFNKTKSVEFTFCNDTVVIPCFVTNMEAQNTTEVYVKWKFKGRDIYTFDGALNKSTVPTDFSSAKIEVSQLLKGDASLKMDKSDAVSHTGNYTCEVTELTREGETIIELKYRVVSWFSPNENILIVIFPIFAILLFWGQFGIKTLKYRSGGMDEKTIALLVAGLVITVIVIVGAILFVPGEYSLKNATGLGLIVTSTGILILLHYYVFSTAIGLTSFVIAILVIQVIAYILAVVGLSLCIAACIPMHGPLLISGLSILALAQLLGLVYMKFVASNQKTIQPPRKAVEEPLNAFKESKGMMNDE

In the case of `CCCCCCCC/C=C\CCCCCCCC(=O)NCc1ccc(O)c(OC)c1`, the Potency result in assay [1], in assay [2], in assay [3] and in assay [4] was “inactive” throughout. Besides, the outcome in assay [5] was inactive.
For `C=CCc1ccccc1OCC(O)CNC(C)C` (stereo unspecified), the Potency result in assay [1], in assay [2], in assay [3] and in assay [4] was “inactive” in each case. In addition, the call in assay [6] and in assay [5] was inactive.
Take `CCCC(C(=O)OCCN(CC)CC)(c1ccccc1)c1ccccc1`: the Potency in assay [1] is 13 µM (active); in assay [4], 10.4 µM (active). The Potency entry in assay [2] and in assay [3] was “inactive” each time. Also, the result in assay [5] was inactive.
Regarding `CC(=O)[C@@]1(O)CC[C@H]2[C@@H]3CCC4=CC(=O)CC[C@]4(C)[C@H]3CC[C@@]21C`, the Potency entry in assay [1], in assay [2], in assay [3] and in assay [4] was “inactive” throughout. The result in assay [6] and in assay [5] was inactive.
Regarding `CN(C)CCOC(=O)COc1ccc(Cl)cc1`, the Potency result in assay [1], in assay [2], in assay [3] and in assay [4] was “inactive” each time. Also, the call in assay [6] and in assay [5] was inactive.
Consider `CCN(CC)CC(=O)Nc1c(C)cccc1C`, for which the Potency result in assay [1], in assay [2], in assay [3] and in assay [4] was “inactive” throughout. In addition, the compound was called inactive in assay [6] and in assay [5].
Regarding `CCN(Cc1ccncc1)C(=O)C(CO)c1ccccc1` (stereo unspecified), the Potency result in assay [1], in assay [2], in assay [3] and in assay [4] was “inactive” each time. Moreover, the result in assay [6] and in assay [5] was inactive.
In the case of `COc1ccc([C@@H]2Sc3ccccc3N(CCN(C)C)C(=O)[C@@H]2OC(C)=O)cc1`, the Potency in assay [1] is 20.6 µM (active). For the same compound, the Potency entry in assay [2], in assay [3] and in assay [4] was “inactive” each time. The compound was called inactive in assay [6] and in assay [5].
As to `CC(=O)Nc1nnc(S(N)(=O)=O)s1`, the Potency result in assay [1], in assay [2], in assay [3] and in assay [4] was “inactive” throughout. In addition, in assay [5], the outcome was inactive.
For `O=C(O)CP(=O)(O)O`, the Potency entry in assay [1], in assay [2], in assay [3] and in assay [4] was “inactive” each time. Also, the compound was classed as inactive in assay [6] and in assay [5].
In the case of `CC(C)(Oc1ccc(CCNC(=O)c2ccc(Cl)cc2)cc1)C(=O)O`, the Potency entry in assay [1], in assay [2], in assay [3] and in assay [4] was “inactive” each time. The call in assay [6] and in assay [5] was inactive.
In the case of `CCN1CCc2nc(N)oc2CC1`, the Potency result in assay [1], in assay [2], in assay [3] and in assay [4] was “inactive” each time. In addition, the result in assay [6] and in assay [5] was inactive.
`O=C1CC2(CCCC2)CC(=O)N1CCCCN1CCN(c2ncccn2)CC1`: in assay [1], the Potency is 9.2 µM (active). The Potency entry in assay [2], in assay [3] and in assay [4] was “inactive” each time. Also, the compound was called inactive in assay [6] and in assay [5].
For `CCc1c(C)[nH]c2c1C(=O)C(CN1CCOCC1)CC2` (stereo unspecified), the Potency result in assay [1], in assay [2], in assay [3] and in assay [4] was “inactive” throughout. The call in assay [6] and in assay [5] was inactive.
Turning to `CO[C@@]1(NC(=O)CSCC#N)C(=O)N2C(C(=O)O)=C(CSc3nnnn3C)CS[C@@H]21`, the Potency result in assay [1], in assay [2], in assay [3] and in assay [4] was “inactive” throughout. Besides, the compound was called inactive in assay [6] and in assay [5].
For `NC(=O)c1ncn([C@@H]2O[C@H](CO)[C@@H](O)[C@H]2O)c1O`, the Potency result in assay [1], in assay [2], in assay [3] and in assay [4] was “inactive” each time. Further, the compound was called inactive in assay [6] and in assay [5].
With `CC(C)(C)NCC(O)c1cc(O)cc(O)c1` (stereo unspecified), the Potency entry in assay [1], in assay [2], in assay [3] and in assay [4] was “inactive” in each case. Also, the call in assay [6] and in assay [5] was inactive.
Regarding `CNCCC(Oc1ccccc1OC)c1ccccc1` (stereo unspecified), the Potency entry in assay [1], in assay [2], in assay [3] and in assay [4] was “inactive” each time. The result in assay [5] was inactive.
Turning to `CCO/C([O-])=N/c1c[n+](N2CCOCC2)no1`, the Potency result in assay [1], in assay [2], in assay [3] and in assay [4] was “inactive” throughout. Further, the outcome in assay [6] and in assay [5] was inactive.
Regarding `O=C(O)CN(CCN(CC(=O)O)CC(=O)O)CCN(CC(=O)O)CC(=O)O`, the Potency entry in assay [1], in assay [2], in assay [3] and in assay [4] was “inactive” in each case. In addition, the call in assay [6] and in assay [5] was inactive.
Regarding `CCN(CC)CCNC(=O)c1cc(S(C)(=O)=O)ccc1OC`, the Potency result in assay [1], in assay [2], in assay [3] and in assay [4] was “inactive” each time. The result in assay [6] and in assay [5] was inactive.
With `CCN(CC)CCNC(=O)c1ccc(NC(C)=O)cc1`, the Potency entry in assay [1], in assay [2], in assay [3] and in assay [4] was “inactive” in each case. In addition, in assay [5], the outcome was inactive.
Take `C[N+](C)(C)CCOC(N)=O`: the Potency entry in assay [1], in assay [2], in assay [3] and in assay [4] was “inactive” each time. Also, the outcome in assay [6] and in assay [5] was inactive.
For the compound `CN1C(=O)CC[C@H]1c1cccnc1`, the Potency result in assay [1], in assay [2], in assay [3] and in assay [4] was “inactive” each time. The result in assay [5] was inactive.
`COc1cc2c(cc1OC)-c1cc(=Nc3c(C)cc(C)cc3C)n(C)c(=O)n1CC2`: in assay [1], the Potency is 25.9 µM (active). In addition, the Potency entry in assay [2], in assay [3] and in assay [4] was “inactive” throughout. The result in assay [5] was inactive.
For the compound `Nc1c2c(nc3ccccc13)CCCC2O` (stereo unspecified), the Potency entry in assay [1], in assay [2], in assay [3] and in assay [4] was “inactive” each time. Also, the compound was classed as inactive in assay [6] and in assay [5].
Regarding `O=c1[nH]c(=O)n([C@H]2C[C@H](O)[C@@H](CO)O2)cc1Br`, the Potency entry in assay [1], in assay [2], in assay [3] and in assay [4] was “inactive” each time. For the same compound, the compound was called inactive in assay [6] and in assay [5].
On to `CN/C(=C\[N+](=O)[O-])NCCSCc1ccc(CN(C)C)o1`, for which the Potency result in assay [1], in assay [2], in assay [3] and in assay [4] was “inactive” throughout. The outcome in assay [5] was inactive.
Turning to `CN1C[C@H](C(=O)N[C@]2(C)O[C@@]3(O)[C@@H]4CCCN4C(=O)[C@H](Cc4ccccc4)N3C2=O)C[C@@H]2c3cccc4[nH]cc(c34)C[C@H]21`, the Potency result in assay [1], in assay [2], in assay [3] and in assay [4] was “inactive” each time. The outcome in assay [6] and in assay [5] was inactive.
For `C[C@H](CS)C(=O)N1CCC[C@H]1C(=O)O`, the Potency entry in assay [1], in assay [2], in assay [3] and in assay [4] was “inactive” each time. The outcome in assay [5] was inactive.
Take `NC(=O)c1cn(Cc2c(F)cccc2F)nn1`: the Potency entry in assay [1], in assay [2], in assay [3] and in assay [4] was “inactive” in each case. For the same compound, the outcome in assay [5] was inactive.
As to `Brc1c(NC2=NCCN2)ccc2nccnc12`, the Potency result in assay [1], in assay [2], in assay [3] and in assay [4] was “inactive” each time. The outcome in assay [5] was inactive.
